Records with an inconclusive call do not appear. Calls of active or inactive are those of the source. The call rests on the fitted dose curve; in most records, active means well fitted activation curve with a large enough effect; inconclusive means small, poorly fitted or top-dose-only effect; inactive means no such curve, though single readings can be large or run the other way.

Chain of Cellular tumor antigen p53 (Homo sapiens) (P04637 whole entry, looked up): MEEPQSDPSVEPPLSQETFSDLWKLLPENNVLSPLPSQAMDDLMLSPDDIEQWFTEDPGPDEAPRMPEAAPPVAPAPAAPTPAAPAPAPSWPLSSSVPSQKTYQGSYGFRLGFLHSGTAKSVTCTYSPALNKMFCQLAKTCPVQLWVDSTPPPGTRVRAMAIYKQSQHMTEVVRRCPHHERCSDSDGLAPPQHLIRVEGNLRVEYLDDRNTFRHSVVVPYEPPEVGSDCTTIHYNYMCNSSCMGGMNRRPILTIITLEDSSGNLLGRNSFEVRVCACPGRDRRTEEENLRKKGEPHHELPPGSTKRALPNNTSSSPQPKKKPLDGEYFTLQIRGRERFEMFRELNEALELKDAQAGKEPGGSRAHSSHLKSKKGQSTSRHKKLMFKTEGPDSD

In this assay the target is Cellular tumor antigen p53 (Homo sapiens) (UniProt P04637). In words: Primary qHTS for small molecule compounds that upregulate eGFP-tagged delta133p53alpha (in N-terminal) cells. (AID 2060322).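 Further: series mostly up to about 56 µM; 0% = DMSO vehicle and 100% = reference activator; nearly all actives have a fitted effect of over 75% in size.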 The settings on record: NCI-H358 eGFP-delta133p53alpha fluorescence, 24 h; activation: active compounds read high. The method in brief:
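NCI-H358 cells pre-induced 24 h with 10 ng/ml doxycycline to express N-terminal eGFP-delta133p53alpha, then dosed 24 h at 37C without doxycycline; fixed, Hoechst-stained, GFP intensity by laser scanning cytometry, normalized to DMSO (0%) and 57.5 uM 5-azacytidine (100%).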
As to `CCc1cc2cc(OC)c(OC)cc2c(Cc2ccccc2)n1`, the activation is -22.6% (inactive).

Take `CNCCN1CCC(OCc2ccccc2)CC1`: the activation is -13.4% (inactive). Regarding `CC(C)(C)NCC(O)COc1ccc(NC(=O)NC2CCCCC2)cc1` (stereo not drawn), the activation was 5.08% (inactive).
